{
  "source": "PubChem BioAssay (NCI)",
  "note": "The panel holds about 83,000 compounds, 20% with a hit somewhere; the sample as a whole holds those more often.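 A percent growth of 40 corresponds to 60% growth inhibition; 0 means no net growth; -100 means all cells died. Active threshold: below 10.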 A number with no mark means an inactive call. The source made the active and inactive calls.",
  "data": [
    {"tested_on": "NCI-H23 lung", "test": "NCI-60 one-dose screen, 48 h (100 = growth as untreated, 0 = no growth, -100 = all killed)", "details": "10 µM unless noted", "values": [
      {"smiles": "N#CC1=C(N)Oc2c(c(N)nn2-c2ccccc2)C1c1ccc(Cl)cc1Cl", "note": "(configuration not stated)", "growth": "103%"},
      {"smiles": "C=C(C)[C@@H]1CC[C@]2(C=O)CC[C@]3(C)[C@H](CC[C@@H]4[C@@]5(C)C/C(=C/c6cccnc6)C(=O)C(C)(C)[C@@H]5CC[C@]43C)[C@@H]12", "growth": "75.6%"},
      {"smiles": "C=C(C)[C@@H]1CC[C@]2(C(=O)N3CCN(CC)CC3)CC[C@]3(C)[C@H](CC[C@@H]4[C@@](C)(CCC(=O)N5CCN(CC)CC5)[C@H](C(=C)C)CC[C@]43C)[C@@H]12", "growth": "74.4%"},
      {"smiles": "CCN1CCN(C(=O)[C@]23CCC(C)(C)C[C@H]2C2=CC[C@@H]4[C@@]5(C)CC/C(=N/O)C(C)(C)[C@@H]5CC[C@@]4(C)[C@]2(C)CC3)CC1", "growth": "69.7%"},
      {"smiles": "N#CC1=C(N)Oc2c(sc3c(F)cccc23)C1c1ccc(Cl)cc1", "note": "(configuration not stated)", "growth": "43.7%"},
      {"smiles": "O=C1c2cccc3cccc(c23)C(=O)N1CC#Cc1ccc2c3c(cccc13)C(=O)N(CCN1CCNCC1)C2=O", "growth": "73.7%"},
      {"smiles": "C=C(C)[C@@H]1CC[C@]2(/C=N/Nc3ccncc3)CC[C@]3(C)[C@H](CC[C@@H]4[C@@]5(C)CCCNC(C)(C)[C@@H]5CC[C@]43C)[C@@H]12", "growth": "85.9%"},
      {"smiles": "Cc1ccnc2c(OCc3ccccc3)cccc12", "growth": "93.5%"},
      {"smiles": "C=CC(=O)N[C@H](Cc1ccc(-c2cc(Cl)cc(Cl)c2)cc1)[C@H](O)[C@@H](O)C(=O)O", "growth": "93.6%"},
      {"smiles": "C=COCCCCCCCCCCCCCCCCCC", "growth": "101%"},
      {"smiles": "COc1cc2ncnc(Nc3ccc(Oc4ccnc(C)c4)c(C)c3)c2cc1NC(=O)CC1CCSS1", "note": "(configuration not stated)", "growth": "-49.5% (active)"},
      {"smiles": "CN1CCN(c2nc(-c3csc(-c4cccs4)n3)cc3ccccc23)CC1", "growth": "79.1%"},
      {"smiles": "O=C(O[C@@H]1Cc2c(O)cc(O)cc2O[C@@H]1c1cc(O)c(O)c(O)c1)c1cc(O)c2c(c1)OCO2", "growth": "92.6%"},
      {"smiles": "C/C(Cc1ccc(Cl)cc1)=C(/c1ccc(Cl)cc1)c1ccc(OCCN2CCCC2)cc1", "growth": "78.7%"},
      {"smiles": "Cc1cc(N(CCCNc2ccnc3cc(Cl)ccc23)Cc2ccco2)nc(N2CCOCC2)n1", "growth": "52.8%"},
      {"smiles": "Cc1ccccc1-c1nc(C(Cl)Cl)nc2cc(-c3ccccc3)nn12", "growth": "50.4%"},
      {"smiles": "O=C1/C(=C\\C(Cl)=C/c2ccc([N+](=O)[O-])cc2)SC(=S)N1CCc1ccc(O)cc1", "growth": "-57.9% (active)"},
      {"smiles": "Brc1ccc2c(c1)c(-c1nc(-c3c[nH]c4ncccc34)cs1)cn2CCCN1CCCCC1", "growth": "22.4%"},
      {"smiles": "Cn1c(/C(C#N)=C/c2ccc3ccccc3c2)cc2ccccc21", "growth": "19.4%"},
      {"smiles": "CN(CSc1ccc(Cl)cc1)c1ccc(CSc2ccc(Cl)cc2)cc1", "growth": "90.6%"},
      {"smiles": "CCNCCCn1c2c(c3ccc([N+](=O)[O-])cc3c1=O)C(=O)c1cc(OC)cnc1-2", "growth": "-57.2% (active)"},
      {"smiles": "CC1(C)NC2=C(C(Nc3cccnc3)N1)C(c1ccc([N+](=O)[O-])cc1)C(C(=O)c1ccc(N=[N+]=[N-])cc1)O2", "note": "(configuration not stated)", "growth": "103%"},
      {"smiles": "COc1ccc(C2C(C#N)=C(N)Oc3c2sc2c(F)cccc32)cc1", "note": "(configuration not stated)", "growth": "34.6%"},
      {"smiles": "COc1cc(-c2cc3ncccc3c3[nH]c(=O)c4cccnc4c23)cc(OC)c1OC", "growth": "44.5%"},
      {"smiles": "CCCCC/C(=C\\c1ccccc1)C1OC(C)C(C)O1", "note": "(configuration not stated)", "growth": "90.2%"},
      {"smiles": "COc1ccc2c(c1)c(-c1nc(-c3c[nH]c4ncccc34)cs1)cn2CCNC(=O)OC(C)(C)C", "growth": "70.6%"},
      {"smiles": "COc1cc(/C=C/c2cc(/C=C/c3ccc(O)c(OC)c3)n(-c3ccccc3)c(=O)n2)ccc1O", "growth": "78.4%"},
      {"smiles": "CCN1CCN(C(=O)[C@]23CC[C@@H](C)[C@H](C)[C@H]2C2=CC[C@@H]4[C@@]5(C)C/C(=C/c6cccc(OC)c6OC)C(=O)C(C)(C)[C@@H]5CC[C@@]4(C)[C@]2(C)CC3)CC1", "growth": "42.9%"},
      {"smiles": "COc1cc2c(cc1-c1c(C)noc1C)ncc1nc(C3CCCCC3)n([C@@H](C)COC(F)F)c12", "growth": "56.8%"},
      {"smiles": "CC(=O)OC[C@]12CC[C@@H](/C(C)=N/O)[C@@H]1[C@H]1CC[C@@H]3[C@@]4(C)CCCNC(C)(C)[C@@H]4CC[C@@]3(C)[C@]1(C)CC2", "growth": "86.2%"},
      {"smiles": "Brc1cnc2[nH]cc(-c3nnc(-c4ccccc4)o3)c2c1", "growth": "78.5%"},
      {"smiles": "COc1ccc2[nH]c(-c3ccc(Cl)cc3)cc(=O)c2c1", "growth": "94.5%"}
    ]}
  ]
}
